# Compound activity deposited in PubChem BioAssay by The Scripps Research Institute Molecular Screening Center.
# Shown are actives, neighbours in structure and some others; about 0.83% of the full set was active somewhere.
# NCOA3 inh = inhibitors of human steroid receptor coactivator 3 (SRC3) | Q9Y6Q9 | HEK293 GAL4-SRC3 luciferase reporter, luminescence | inhibition, % at 3.6 µM | actives 0.17% (n = 360,000) | AID 588352;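 active means inhibition above a per-campaign cutoff, the mean of all compounds plus 3 SD, cut at about 60% in these data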;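 further: higher means less SRC3-driven luciferase light from the GAL4 reporter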
# Target sequence (Q9Y6Q9 whole entry, looked up, the tested form may be a part): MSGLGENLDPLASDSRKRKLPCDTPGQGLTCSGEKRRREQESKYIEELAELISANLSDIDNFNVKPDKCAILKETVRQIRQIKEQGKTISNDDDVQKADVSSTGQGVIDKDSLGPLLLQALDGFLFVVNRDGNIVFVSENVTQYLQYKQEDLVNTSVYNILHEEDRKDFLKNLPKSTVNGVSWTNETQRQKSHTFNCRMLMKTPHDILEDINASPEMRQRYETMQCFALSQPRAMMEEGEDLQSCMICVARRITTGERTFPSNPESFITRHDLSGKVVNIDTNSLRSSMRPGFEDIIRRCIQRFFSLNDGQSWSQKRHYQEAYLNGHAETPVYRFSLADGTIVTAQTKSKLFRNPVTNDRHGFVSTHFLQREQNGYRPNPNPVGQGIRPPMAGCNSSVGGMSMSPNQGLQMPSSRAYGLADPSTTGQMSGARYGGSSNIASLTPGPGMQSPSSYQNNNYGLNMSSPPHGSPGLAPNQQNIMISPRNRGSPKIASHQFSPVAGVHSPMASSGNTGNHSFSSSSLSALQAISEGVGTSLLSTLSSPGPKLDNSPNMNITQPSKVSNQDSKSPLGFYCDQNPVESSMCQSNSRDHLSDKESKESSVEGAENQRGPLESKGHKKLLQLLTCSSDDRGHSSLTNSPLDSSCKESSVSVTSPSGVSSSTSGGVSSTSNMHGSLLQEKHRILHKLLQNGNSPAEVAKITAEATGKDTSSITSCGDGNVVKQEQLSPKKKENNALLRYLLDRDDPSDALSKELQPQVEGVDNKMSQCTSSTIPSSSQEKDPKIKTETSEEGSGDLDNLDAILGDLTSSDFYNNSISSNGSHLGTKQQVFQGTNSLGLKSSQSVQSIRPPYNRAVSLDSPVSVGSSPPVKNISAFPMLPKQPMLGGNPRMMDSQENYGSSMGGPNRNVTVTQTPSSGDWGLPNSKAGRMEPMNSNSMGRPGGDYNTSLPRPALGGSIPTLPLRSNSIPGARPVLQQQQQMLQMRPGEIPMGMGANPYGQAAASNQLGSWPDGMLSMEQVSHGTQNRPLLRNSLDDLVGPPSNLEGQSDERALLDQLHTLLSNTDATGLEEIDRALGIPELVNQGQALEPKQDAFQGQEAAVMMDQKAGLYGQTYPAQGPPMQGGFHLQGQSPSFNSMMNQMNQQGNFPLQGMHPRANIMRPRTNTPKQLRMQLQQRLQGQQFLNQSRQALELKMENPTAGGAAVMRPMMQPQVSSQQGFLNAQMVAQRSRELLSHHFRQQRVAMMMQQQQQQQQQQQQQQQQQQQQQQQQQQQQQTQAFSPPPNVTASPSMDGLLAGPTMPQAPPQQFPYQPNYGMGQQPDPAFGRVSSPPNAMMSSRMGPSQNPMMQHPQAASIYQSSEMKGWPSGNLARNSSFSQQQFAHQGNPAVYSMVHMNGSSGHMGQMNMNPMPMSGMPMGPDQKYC
# SRC2 inh = human SRC2 (NCOA2) inhibition | actives 0.17% (n = 370,000) | Q15596 | inhibition, % at 9 µM | HEK293 GAL4-SRC2 luciferase reporter, luminescence;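 active means inhibition above the mean inhibition of all tested compounds plus 3 SD, set per campaign, cut at about 52% in these data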
# NR2F2 inh = blocks human COUP-TFII nuclear receptor; AID 686940; P24468; HEK293T NGFI-A luciferase reporter, luminescence; actives 0.7% (n = 370,000); inhibition, % at 8.6 µM;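 active means inhibition above a per-plate cutoff, mean inhibition of test wells between control levels plus 3 SD, cut at about 38% in these data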;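 further: cells cotransfected with COUP-TFII expression vector driving the NGFI-A reporter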
# LRH-1 inv ag = NR5A2 inverse agonism in reporter assay; actives 0.13% (n = 360,000); O00482; HEK293T StAR-luciferase reporter, LRH-1 transfected, 24 h; inhibition, % at 3.6 µM;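 active means inhibition above the mean inhibition of all tested compounds plus 3 SD, cut at about 73% in these data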
# NCOA1 inh = inhibitors of human steroid receptor coactivator 1 (SRC1). HEK293 GAL4-SRC1 luciferase reporter, luminescence. inhibition, % at 3.6 µM. actives 0.12% (n = 360,000). AID 588354;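 active means inhibition above the campaign mean plus 3 SD, with each screening campaign given its own cutoff, cut at about 60% in these data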
# Gal4-VP16 ctr = VP16 inhibition counter-screen for COUP-TFII. shares compounds with NR2F2 inh. HEK293 Gal4-VP16 luciferase reporter, luminescence. inhibition, % at 8.5 µM. actives 25% (n = 2,500). AID 687007; in the data active means inhibition above about 13%
# NR2F2 inh conf = COUP-TFII (NR2F2) inhibition, confirmation assay; shares compounds with NR2F2 inh; HEK293 NGFI-A luciferase reporter, luminescence; inhibition, % at 8.5 µM; actives 45% (n = 2,500);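 active means mean inhibition over three repeats above a set limit taken from the earlier primary screen, cut at about 38% in these data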
# Hits are given with their value; – = inactive; · = not tested or not shown.
SMILES,NCOA3 inh,SRC2 inh,NR2F2 inh,LRH-1 inv ag,NCOA1 inh,Gal4-VP16 ctr,NR2F2 inh conf
CN(Cc1ccco1)C(=O)c1cccc2c1C(=O)N(Cc1cccnc1)C2,·,–,–,·,·,·,·
Cc1csc(CNc2ncnc3ccc(-c4ccoc4)cc23)c1,–,–,40,–,–,–,–
CC(=O)Nc1ccc(Nc2nc(-c3cc4ccccc4oc3=O)cs2)cc1,–,–,40.0,–,–,–,–
O=C(Nc1ccccc1C(F)(F)F)OC1CCC12CCC(c1ccccc1)CC2 (stereo unspecified),·,–,–,·,·,·,·
O=C(c1ccccc1)n1ccc2ccc(-c3ccc4ccn(C(=O)c5ccccc5)c4c3)cc21,·,–,–,·,·,·,·
O=C(NCc1ccccc1)c1cc(C2CCCN(C(=O)C3CCCCC3)C2)on1 (stereo unspecified),–,–,101.4,–,–,–,–
O=c1c2ccccc2oc2cc(C#CC3(O)CCCCC3)ccc12,62,–,69,–,65,–,67
O=C1CC(c2ccccc2)Sc2nc3ccccc3n21 (stereo unspecified),–,–,–,–,–,·,·
C/C(C=Nn1c(-c2ccc(F)cc2)n[nH]c1=S)=C/c1ccco1,·,–,–,·,·,·,·
CCOc1ccc(CCNC(=O)c2cc3sccc3n2Cc2ccccc2)cc1OCC,·,·,40,·,·,–,–
O=C(Nc1ccncc1)C1COc2ccccc2O1 (stereo unspecified),–,–,–,–,–,·,·
CCn1c(SCc2ccccc2Cl)nnc1-c1ccccc1OC,·,–,–,·,·,·,·
COC(=O)c1sc2nc(C)cc(C)c2c1N,–,–,–,–,–,·,·
Cc1cc(C)c(S(=O)(=O)c2ccc(Cl)cc2)c(Cl)n1,–,–,–,–,–,·,·
COC(=O)C1CN(Cc2ccccc2)CCS(=O)(=O)N1Cc1cn(Cc2ccc(F)cc2)nn1 (stereo unspecified),·,–,–,·,·,·,·
O=C(c1cc(COc2c(F)cccc2F)on1)N1CCC(c2ccncc2)CC1,–,–,60,–,–,–,47
O=C(NCCc1ccc(F)cc1)c1ccc(Cl)c(S(=O)(=O)N2CCOCC2)c1,–,–,40,–,–,–,–
CCC(C)NS(=O)(=O)c1ccc(S(=O)(=O)N(CCc2ccc(OC)c(OC)c2)Cc2cccs2)cc1 (stereo unspecified),–,–,58,–,–,–,48
Cc1cccc(C)c1OCc1cc(C(=O)N2CCC(c3ccncc3)CC2)no1,–,–,–,–,–,·,·
CCCOc1ccc(Cn2cnc3ccccc32)cc1,–,–,38,–,–,–,–
Cc1ccccc1C(=O)NC1CCCCN(Cc2ccc(Cl)cc2)C1=O (stereo unspecified),·,–,–,·,·,·,·
CC1CCCN(S(=O)(=O)c2cc(C(=O)NCc3ccco3)ccc2Cl)C1 (stereo unspecified),–,–,–,–,–,·,·
COc1ccc(CCNc2ccc(N3C(=O)CC(C)C3=O)cc2[N+](=O)[O-])cc1 (stereo unspecified),–,–,–,–,–,·,·
COC(=O)[C@]12C[C@H](CC(=O)N3CCCC3)C(=O)N(Cc3ccccc3)C1=C[C@H](C(C)C)O[C@@H]2C1CC1,·,–,–,·,·,·,·
O=C(NCCc1c[nH]c2ccccc12)OCc1cn(Cc2cccc(Cl)c2)nn1,·,–,–,·,·,·,·
SMILES,NCOA3 inh,SRC2 inh,NR2F2 inh,LRH-1 inv ag,NCOA1 inh,Gal4-VP16 ctr,NR2F2 inh conf
N#Cc1cc2c(nc1SCC(N)=O)CCCCC2,–,–,–,–,–,·,·
O=C(c1cc(COc2ccc3ncccc3c2)on1)N1CCCC(O)C1 (stereo unspecified),–,–,–,–,–,·,·
CC(=O)Nc1nc2ncccn2c1-c1ccc(C)cc1,·,–,–,·,·,·,·
COc1cc(-c2noc(CCCC(=O)Nc3ccc(C(N)=O)cc3)n2)cc(OC)c1OC,–,–,–,–,–,·,·
Cc1nn(C)c(C(=O)NCc2ccc(Cl)cc2)c1Cl,–,–,60.6,–,–,–,43.8
O=C(Nc1cc(S(=O)(=O)N2CCCCC2)ccc1Cl)c1ccccc1NS(=O)(=O)c1ccc(F)cc1,–,–,47,–,–,–,–
O=S(=O)(Nc1ccc(-c2csc(-c3ccccc3)n2)cc1)c1ccc(F)cc1,–,–,–,–,–,·,·
COC(=O)c1ccc(COC(=O)c2[nH]c(C)c(C(C)=O)c2C)o1,–,–,41,–,–,–,–
COc1ccc(CCC(=O)Nc2ccc(Cl)c(S(=O)(=O)N3CCCC3)c2)cc1,–,–,59,–,–,–,38
CCOc1ccc(CCNC(=O)c2ccc(Oc3ccccc3)cc2)cc1OCC,·,·,–,·,·,·,·
O=C(Nc1nc2cc3c(cc2s1)OCO3)C1=COCCO1,–,–,54.3,–,–,–,–
C=CCC1(CC=C)CCCN1C(=O)c1cc(COc2ccc(C)nc2)on1,–,–,57.4,–,–,–,54.8
Cc1ccc(-c2csc(N3CCN(CCCn4c(-c5ccncc5)nc5ccccc54)CC3)n2)cc1,–,–,53,–,–,–,–
Cc1cc(C)n(CCNC(=O)c2cc(COc3ccc4ncccc4c3)on2)n1,–,–,–,–,–,·,·
COC1C=CC=C(C)C(=O)NC2=CC(=O)C(N)=C(CC(C)CC(OC)C(O)C(C)C=C(C)C1OC(N)=O)C2=O (stereo unspecified),75,–,55,86,72,61,75
Cc1ccc(CN2C(C(=O)NC3CCCC3)CSCCS2(=O)=O)cc1 (stereo unspecified),·,–,–,·,·,·,·
CC1=C(C(=O)OCc2ccc3c(c2)OCO3)C(c2ccc(Cl)cc2)NC(=O)N1 (stereo unspecified),65,59,48,–,75,29,–
COC(=O)[C@]12CCCCC=C1N(Cc1cccc3ccccc13)C(=O)[C@H](CC(=O)NCc1ccc(OC)c(OC)c1)C2,·,–,97,–,·,–,58
O=C1CCN(S(=O)(=O)c2ccccc2)CCN1CCOCc1ccc(C(F)(F)F)cc1,–,–,–,–,–,·,·
CC(C)CNS(=O)(=O)/C=C/c1ccccc1CCNC(=O)OC(C)(C)C,·,–,–,·,·,·,·
COc1ccc(-c2csc(NC(=O)c3ccccc3NS(=O)(=O)c3ccc(F)c(F)c3)n2)cc1,79,–,61,87,64,–,61
COC(=O)C1CN(Cc2ccc(F)cc2)CCS(=O)(=O)N1Cc1ccc(F)cc1 (stereo unspecified),·,–,–,·,·,·,·
CCCS(=O)(=O)c1cnc(C2COc3ccccc3O2)nc1N (stereo unspecified),–,69,72,–,–,42,79
CCOC(=O)COc1ccc(S(=O)(=O)NCc2ccncc2)cc1,–,–,49,–,–,–,–
CN=c1scc(-c2cccs2)n1/N=C/c1ccccc1O,93,88,94,98,92,88,108
O=C(/C=C/c1cccc2ccccc12)c1ccncc1,–,–,39.5,–,–,–,–
CC1CCCC(NC(=O)COC(=O)Cc2ccc(Br)cc2)C1C (stereo unspecified),–,–,–,–,–,·,·
